Measurements as given in PubChem BioAssay.
Calls of active or inactive are those of the source. Unless noted, how the calls were made is not given here.

How the values were obtained:
[1] = resazurin metabolic signal in HepG2 cells – cell-based, resazurin fluorescence, 24 h, PK04 Diversity Set, profiling panel (AID 1172); conditions: HepG2 viability, higher = more signal; further: test concentration not given here
[2] = budding yeast growth changes without added modifier – OD600, strain BY4716, 24 h, basal condition, primary screen (AID 1173); conditions: S. cerevisiae BY4716 growth, OD600, 24 h; higher = more signal, called active from +8 up or from −8 down
[3] = viability profiling in MM1S myeloma cells – cell-based, resazurin fluorescence, basal, 24 h, PK04 Diversity Set, profiling panel (AID 1174); conditions: higher = more signal, called active from +8 up or from −8 down;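 further: MM1S multiple myeloma cell line; test concentration not given here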
[4] = molecular target: Dihydroorotate dehydrogenase (quinone), mitochondrial (Plasmodium falciparum (isolate 3D7)) (UniProt Q08210); test: inhibition of P. falciparum DHODH – biochemical, C-terminal His tag, absorbance 600 nm, primary screen (AID 1175); conditions: PfDHODH enzyme, DCIP absorbance 600 nm; higher = more signal, called active from +8 up or from −8 down;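 further: recombinant parasite enzyme with a five histidine tag at its C terminus; test concentration not given here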
Dihydroorotate dehydrogenase (quinone), mitochondrial (Plasmodium falciparum (isolate 3D7)), sequence (Q08210 whole entry, looked up): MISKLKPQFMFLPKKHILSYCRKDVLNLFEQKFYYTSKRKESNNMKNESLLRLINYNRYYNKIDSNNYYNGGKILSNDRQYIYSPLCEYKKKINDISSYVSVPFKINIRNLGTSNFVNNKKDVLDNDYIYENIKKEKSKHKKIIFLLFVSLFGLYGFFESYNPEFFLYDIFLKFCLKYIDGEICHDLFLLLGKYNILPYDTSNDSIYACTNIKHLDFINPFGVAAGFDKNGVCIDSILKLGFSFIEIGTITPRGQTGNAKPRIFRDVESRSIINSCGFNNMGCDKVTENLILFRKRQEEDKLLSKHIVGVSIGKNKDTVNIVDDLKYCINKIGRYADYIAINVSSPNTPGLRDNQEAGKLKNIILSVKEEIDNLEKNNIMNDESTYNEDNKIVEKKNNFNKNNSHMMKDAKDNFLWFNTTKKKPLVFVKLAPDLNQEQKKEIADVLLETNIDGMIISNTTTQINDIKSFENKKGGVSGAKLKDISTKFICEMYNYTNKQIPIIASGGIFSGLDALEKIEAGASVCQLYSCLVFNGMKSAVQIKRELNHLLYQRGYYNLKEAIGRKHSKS

[5] = inhibition of PAO1 biofilm formation – strain PAO1, LB-PBS medium, absorbance 600 nm, primary screen (AID 1176); further: test concentration not given here; conditions: P. aeruginosa PAO1 growth/biofilm, A600, 12 h; higher = more signal
[6] = growth modulation of vineyard yeast isolate – strain RM11-1a, OD600, basal, 24 h, primary screen (AID 1177);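 further: cultures grown under basal conditions with no added stressor; test concentration not given here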; conditions: S. cerevisiae RM11-1a growth, OD600, 24 h; higher = more signal, called active from +8 up or from −8 down
[7] = growth of efflux-deficient E. coli DRC39 – strain DRC39, OD650, 24 h, E. coli filamentation inducers, primary screen (AID 1178);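 further: growth measured as culture turbidity by optical density at 650 nm; test concentration not given here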; conditions: E. coli DRC39 acrAB, higher = more signal, called active from +8 up or from −8 down
[8] = growth of efflux-deficient E. coli DRC39 – strain DRC39, OD650, 48 h, E. coli filamentation inducers, primary screen (AID 1179);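 further: screen aims at cell division blockers that make cells filament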; conditions: E. coli DRC39 delta-acrAB growth, higher = more signal, called active from +8 up or from −8 down
[9] = viability profiling in RPMI8226 myeloma cells – cell-based, resazurin fluorescence, basal, 24 h, PK04 Diversity Set, profiling panel (AID 1180); conditions: higher = more signal;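 further: RPMI8826 multiple myeloma cell line at 5000 cells per well; test concentration not given here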
[10] = molecular target: E3 ubiquitin-protein ligase XIAP (Homo sapiens) (UniProt P98170); test: small molecules binding XIAP protein – biophysical, small-molecule microarray, fluorescence 635 nm, primary screen (AID 1181); conditions: higher = more signal;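 further: score merges 667 nm emission and signal to noise over triplicate slides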
E3 ubiquitin-protein ligase XIAP (Homo sapiens), sequence (P98170 whole entry, looked up): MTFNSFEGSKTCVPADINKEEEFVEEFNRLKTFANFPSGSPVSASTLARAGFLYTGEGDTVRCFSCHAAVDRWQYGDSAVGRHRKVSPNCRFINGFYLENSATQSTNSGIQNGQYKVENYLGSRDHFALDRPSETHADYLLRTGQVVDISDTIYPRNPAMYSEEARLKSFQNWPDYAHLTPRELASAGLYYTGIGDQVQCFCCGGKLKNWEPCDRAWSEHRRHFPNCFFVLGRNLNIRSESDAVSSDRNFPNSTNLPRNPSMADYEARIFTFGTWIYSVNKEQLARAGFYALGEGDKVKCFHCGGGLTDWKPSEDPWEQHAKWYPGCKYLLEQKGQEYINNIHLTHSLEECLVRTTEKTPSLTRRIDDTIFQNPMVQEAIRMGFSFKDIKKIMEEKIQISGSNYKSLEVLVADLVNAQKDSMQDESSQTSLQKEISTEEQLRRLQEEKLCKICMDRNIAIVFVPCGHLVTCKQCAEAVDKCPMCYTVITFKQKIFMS

Row | SMILES | z-score [1] | z-score [2] | z-score [3] | composite z-score [4] | z-score [5] | z-score [6] | z-score [7] | z-score [8] | z-score [9] | composite z-score [10]
1 | C=CCOC(=O)[C@H]1[C@@H]2C(=O)O[C@@H](c3ccccc3)[C@@H](c3ccccc3)N2[C@@H](c2ccc(OCCOC(=O)[C@@H]3C[C@@H]4C(=O)N[C@@H](CC(C)C)C(=O)N4[C@@H]3c3ccc(O)cc3)cc2)[C@]12C(=O)Nc1ccccc12 | 0.256 | 1.23 (inactive) | -0.347 (inactive) | -0.295 (inactive) | 2.94 (inactive) | 2.05 (inactive) | -0.149 (inactive) | -0.72 (inactive) | 0.169 | -0.0559
2 | CN1C(=O)C2C=CC(C(O)c3ccccc3)N(N(c3ccccc3)c3ccccc3)C2C1=O (stereo not given) | -0.112 | 0.833 (inactive) | -0.728 (inactive) | 0.0002 (inactive) | 0.226 (inactive) | 0.579 (inactive) | -0.854 (inactive) | 0.139 (inactive) | -0.323 | 0.259
3 | O=C1O[C@@H](c2ccccc2)[C@@H](c2ccccc2)N2[C@@H](c3ccccc3OCCO)[C@]3(C(=O)Nc4ccc(C#CC5=CCCCC5)cc43)[C@@H](C(=O)N3CCCCCCC3)[C@H]12 | -0.868 | 0.98 (inactive) | -6.31 (inactive) | -0.35 (inactive) | 1.63 (inactive) | 1.19 (inactive) | -0.994 (inactive) | -0.576 (inactive) | -4.11 | 1.56
4 | COc1cccc(-c2cccc(=O)o2)c1 | -0.314 | -7.29 (inactive) | -0.28 (inactive) | -1.02 (inactive) | 0.381 (inactive) | 0.346 (inactive) | -0.0605 (inactive) | -0.17 (inactive) | -0.0335 | 0.488
5 | CCOC(=O)C[C@H]1[C@H](OC(=O)c2ccc(C(=O)c3ccccc3)cc2)[C@@H](NC(=O)CC(C)C)c2cc(OCCCO)ccc2N1C(=O)c1ccc2ccccc2n1 | 0.85 | 1.1 (inactive) | -0.469 (inactive) | -0.888 (inactive) | 0.453 (inactive) | 0.8 (inactive) | -0.0708 (inactive) | 0.648 (inactive) | -0.0956 | -0.102
6 | Cc1ccc(S[C@]2(C(=O)NCCCN(C)C)CC(=O)N(Cc3ccccc3C(F)(F)F)[C@@H]2c2ccc(CO)cc2)cc1 | -0.758 | -0.362 (inactive) | 0.515 (inactive) | -0.0819 (inactive) | -0.0807 (inactive) | -0.329 (inactive) | 0.252 (inactive) | 0.164 (inactive) | 0.119 | -0.267
7 | CN(C)CCCC[C@@H]1NC(=O)[C@H]2C[C@@H](C(=O)NCCCCCCN)[C@@H](c3ccc(O)cc3)N2C1=O | -0.24 | -0.343 (inactive) | 0.696 (inactive) | -1.31 (inactive) | -0.338 (inactive) | 0.578 (inactive) | 0.332 (inactive) | 0.458 (inactive) | 0.683 | 0.121
8 | COC(=O)C(CC#Cc1ccc2c(c1)[C@]1(C(=O)N2)[C@H](C(=O)Nc2nc3ccccc3s2)[C@H]2C(=O)O[C@H](c3ccccc3)[C@H](c3ccccc3)N2[C@@H]1c1ccccc1OCCO)C(=O)OC | 0.522 | 0.839 (inactive) | -0.334 (inactive) | -4.92 (inactive) | 2.47 (inactive) | 2.1 (inactive) | -0.0715 (inactive) | 0.037 (inactive) | -1.1 | 0.472
9 | C=CCN1C(=O)[C@]2(O[C@H](CCn3cc([C@H](O)c4ccccc4)nn3)[C@@H]([Si](C)(C)c3ccc(OC)cc3)[C@@H]2C)c2ccccc21 | -1.25 | -0.242 (inactive) | -1.68 (inactive) | -0.591 (inactive) | 1.29 (inactive) | 0.507 (inactive) | 0.617 (inactive) | 0.169 (inactive) | -1.69 | -0.104
10 | C[N+](C)(C)CCCCNC(=O)[C@@H]1C[C@@H]2C(=O)N[C@@H](Cc3ccccc3)C(=O)N2[C@@H]1c1cccc(OCCO)c1 | -0.278 | -0.143 (inactive) | 0.548 (inactive) | -24.9 (active) | -0.226 (inactive) | 0.145 (inactive) | 0.994 (inactive) | 1.31 (inactive) | 0.0965 | -0.138
11 | COC(=O)C(CC#Cc1ccc2c(c1)[C@]1(C(=O)N2)[C@H](c2ccc(OCCO)cc2)N2[C@H](c3ccccc3)[C@H](c3ccccc3)OC(=O)[C@H]2[C@@H]1C(=O)Nc1nc2ccccc2s1)C(=O)OC | 1.51 | 2.09 (inactive) | 0.932 (inactive) | -0.983 (inactive) | 2.98 (inactive) | 3.16 (inactive) | 1.01 (inactive) | 0.824 (inactive) | -0.257 | -0.138
12 | C=CCC(OC(C)=O)[C@@H]1[C@@H](N(Cc2ccc(-c3ccccc3)cc2)C(=O)c2cccc3ccccc23)c2cc(OCCCO)ccc2N1C(=O)c1ccc(-c2ccccc2)cc1 (stereo not given in full) | -0.398 | -0.467 (inactive) | 0.395 (inactive) | -0.0355 (inactive) | -0.0391 (inactive) | -0.768 (inactive) | 1.59 (inactive) | 0.734 (inactive) | 0.234 | -0.411
